Screening data as filed in PubChem.
DRD3 antagonist – qHTS of D3 Dopamine Receptor Antagonist: qHTS. AID 652054, 2013. 360,000 tested, 2.5% active. max response, negative = inhibition, %. D3R cells, DiscoveRx beta-arrestin luminescence, antagonist mode; stronger effect = lower value; in the data active = max response below about -50%; inconclusive = no clear call, values can overlap the other calls; also: % is scaled to controls: 0 for no effect and ±100 for the full control effect
Target sequence (P35462 whole entry, looked up): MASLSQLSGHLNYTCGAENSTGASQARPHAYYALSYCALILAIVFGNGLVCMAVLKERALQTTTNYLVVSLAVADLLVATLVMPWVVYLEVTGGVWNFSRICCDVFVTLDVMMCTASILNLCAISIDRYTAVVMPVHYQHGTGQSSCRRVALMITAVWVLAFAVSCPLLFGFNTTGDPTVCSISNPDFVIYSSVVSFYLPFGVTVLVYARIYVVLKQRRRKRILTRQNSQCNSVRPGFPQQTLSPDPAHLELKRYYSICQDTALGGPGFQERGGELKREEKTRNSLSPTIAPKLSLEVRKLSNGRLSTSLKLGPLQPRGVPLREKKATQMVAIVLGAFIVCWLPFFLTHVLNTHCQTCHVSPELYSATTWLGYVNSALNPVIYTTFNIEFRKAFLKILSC
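Cells plated overnight at 1500 cells/well, then exposed to library compounds with dopamine controls for 90 minutes at 37 degrees C. DiscoveRx reagent added for 30–60 minutes at room temperature; luminescence read, quantitative HTS format.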
D3 ag – qHTS of D3 Dopamine Receptor Agonist: qHTS; max activation, %; AID 652048, 2013; D(3) dopamine receptor (Homo sapiens), P35462; D3R DiscoveRx beta-arrestin cells, luminescence, 90 min; 410,000 tested, 0.58% active; in the data active = max activation above about 30%; also: 0% is about no effect
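Agonist-mode cell screen: cells plated at 1500/well and incubated overnight at 37 °C, then exposed to library compounds for 90 min at 37 °C. Detection reagent was added for 30–60 min at room temperature, and luminescence was read.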
D1 agonist – Allosteric Agonists of the Human D1 Dopamine Receptor: qHTS | 360,000 tested, 1% active | D(1A) dopamine receptor (Homo sapiens), P21728 | activation, % at 2 µM | AID 504660, 2011 | HEK293 T-REx D1 cells, calcium flux, agonist mode; in the data active = activation above about 30%; also: 0% is about no effect
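Tetracycline-induced HEK293 TREx D1 cells, force-coupled to calcium signalling, were dye-loaded with a no-wash calcium kit. Compound was pin-added after a 10 s baseline. Fluorescence was read kinetically at 1 cycle/s for 180 s, with calcium rises flagged as agonism.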
D1 antag – Antagonist of Human D 1 Dopamine Receptor: qHTS. HEK293 TREx D1 cells, calcium flux, dopamine EC80; stronger effect = lower value. activity change, negative = inhibition, % at 10 µM. 360,000 tested, 3.2% active. AID 504652, 2011; in the data active = activity change below about -30%; also: % is scaled to controls: 0 for no effect and ±100 for the full control effect
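After overnight tetracycline induction at 30 C, force-coupled D1 HEK293 cells took up a no-wash calcium dye at room temperature. Compounds were added and monitored 180 s, and the response to EC80 dopamine was then recorded.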
D1 potentiator – Potentiators of Human D1 Dopamine Receptor: qHTS; D(1A) dopamine receptor (Homo sapiens), P21728; HEK293 TREx D1 cells, calcium flux, dopamine EC20 potentiation; potentiation, % at 10 µM; 360,000 tested, 0.036% active; in the data active = potentiation above about 30%; also: 0% is about no effect
Starred values were filed as active, the others as inactive; ? = inconclusive; . = no result shown. An excerpt weighted towards active compounds, which were near 6% of everything screened.

SMILES	DRD3 antagonist	D3 ag	D1 agonist	D1 antag	D1 potentiator
CCN(CC)Cc1c(C(=O)N/N=C/c2c(Cl)cccc2Cl)nnn1-c1nonc1N	12.8	30.1*	0.7	24.5	5.7
COc1ccc(C)c2sc(N(CCN(C)C)C(=O)/C=C/c3cccs3)nc12	-54.5*	-17.6	12.1	-4.3	-3.5
Cc1cnc(=O)[nH]c1SCc1ccc(C(F)(F)F)cc1	-4.8	31.0*	1.0	-5.8	-1.6
COc1ccc(NS(=O)(=O)c2ccc(O)c(C(=O)OCC(=O)NC(C)C3CC4CCC3C4)c2)cc1 (centres undefined)	-1.5	-0.6	10.8	13.8	6.4
CCN(CC)CC#CCC(O)(c1ccccc1)c1ccccc1	-78.5*	-18.5	4.0	6.0	-1.2
CCn1nc(NC(=O)COC)c2cc3cccc(C)c3nc21	15.3	3.7	2.5	-81.0*	-3.5
CC1=C(C(=O)N2CCCCCC2)CC(CC(=O)NCC2CCCCC2)C(=O)N1Cc1ccc(F)cc1 (centres undefined)	-64.3*	-7.6	.	.	.
Cn1c(CCNC(=O)c2ccc(Cl)c(Cl)c2)nnc1SCc1ccc(Cl)c(Cl)c1	-53.2*	0.3	-1.1	-2.3	5.9
CCC(O)(C(=O)Nc1ccccc1C(F)(F)F)c1ccccc1OC (centres undefined)	5.6	5.1	0.8	-4.6	-1.5
CCOc1ccc(CNC(=O)c2cccc(NC(=O)C3=C(C)OCCS3)c2)cc1	11.0	2.0	5.8	-6.7	3.3
CCOc1cc(/C=C2\SC(=O)N(CC(=O)Nc3ccccc3F)C2=O)cc([N+](=O)[O-])c1O	-2.6	5.2	3.7	-12.7	-0.1
CCN(CC(=O)Nc1ccccc1C(F)(F)F)C(=O)c1ccc(N2C(=O)CCC2=O)cc1	-10.2	-14.5	1.8	10.1	8.4
CCOC(=O)C1CCC(CN(Cc2c(Cl)cccc2Cl)S(=O)(=O)c2ccc(Cl)cc2)CC1 (centres undefined)	.	-1.2	5.3	10.8	-2.0
O=C(Nc1ccccc1C(=O)OCC(=O)c1c[nH]c2ccccc12)c1ccco1	18.6	34.8*	2.6	-10.6	-2.4
CCc1ccccc1NC(=O)CN1CCCN(Cc2cc(C)ccc2C)S1(=O)=O	.	7.1	32.6*	-10.9	4.8
O=C(Cc1ccsc1)NNC(=O)c1cccc(Cl)c1	2.5	-13.4	1.9	3.5	3.9
COC(=O)c1c(C)oc(C)c1S(=O)(=O)NCC1CC1	7.5	7.4	3.5	-5.2	-10.6
COc1ccc(CCNC(=O)c2ccc3c(c2)CCN3S(=O)(=O)c2ccccc2)cc1OC	.	7.8	4.1	-20.8	3.6
CN(C)c1ccc(-c2csc(C(O)(c3ccccc3)C(F)(F)F)n2)cc1 (centres undefined)	-94.2*	-12.2	.	.	.
O=C(COC(=O)c1ccccc1SCC(=O)N1CCCC1)Nc1ccccc1	-11.6	0.0	9.2	-24.8	-2.1
COc1ccc2ccccc2c1/C=N/NC(=S)NCCN1CCOCC1	-11.1	-4.4	0.8	0.6	1.6
CN(CC(=O)Nc1ccc(Cl)cc1)C(=O)CCc1ccccc1	-2.5	-8.2	-3.5	10.2	-4.0
CC(=O)Nc1ccc(NC(=O)c2ccc(S(=O)(=O)N(C)c3ccccc3)cc2)cc1	-5.8	3.1	4.7	-9.7	-10.6
COc1ccc(Cl)cc1C(=O)OCC(=O)c1ccc[nH]1	-10.8	-0.6	0.4	-8.6	-0.5
Cc1ccc(C)c(NC(=S)NNC(=O)c2ccco2)c1	9.3	0.0	2.5	-35.3*	-8.0
SMILES	DRD3 antagonist	D3 ag	D1 agonist	D1 antag	D1 potentiator
CCN(CC)c1ccc(/C=C(/C#N)C(=O)NC(C)C)o1	-23.4	-3.4	57.3*	-6.7	-4.3
CCOc1ccccc1C(=O)Nc1cc(C)ccc1NC(=O)c1ccco1	2.4	6.3	-0.4	-12.9	4.6
CC(C)(C)C(=O)/C=c1\s/c(=C\c2ccc(-c3ccc([N+](=O)[O-])cc3)o2)c(=O)n1CC(=O)NC(N)=O	13.6	6.3	893.9*	7.9	-10.7
Cc1cc(C)n2nc(SCC(=O)N/N=C/c3cccc(Br)c3)nc2n1	12.6	7.8	0.8	0.7	-5.2
O=C(O)c1ccccc1S(=O)(=O)CC(=O)N1CCCCC1	-6.2	3.8	4.8	3.5	1.7
CCCCn1cnc2c(SCc3ccc(Br)cc3)nc(N)nc21	-0.1	8.6	.	.	.
O=C(c1nc[nH]c1C(=O)N1CCc2ccccc2C1)N1CCc2ccccc2C1	36.1	141.9*	0.5	-66.3*	-1.7
COc1ccc(CCN(C)CCC(=O)Nc2cccc(C)c2)cc1OC	-21.6	-13.8	3.2	-32.6*	-4.9
O=C(NCCO)c1ccc(Cl)c(Cl)c1	1.3	-1.7	-1.5	1.0	7.2
CCNc1nc(CN2CCCCC2)nc2scc(-c3ccccc3)c12	-10.9	-5.1	2.7	-37.6*	-7.8
NS(=O)(=O)c1ccc(NC(=O)NC2CC(=O)N(c3ccc4c(c3)OCCO4)C2)cc1 (centres undefined)	3.6	3.3	2.6	-2.4	-1.9
O=C(NNC(=S)NC(=O)c1ccc(Br)cc1)c1ccc([N+](=O)[O-])cc1	21.0	1.6	10.4	-3.9	-0.5
CCCCOc1ccc(C(=O)C(CN2CCOCC2)c2ccccc2)cc1 (centres undefined)	-53.8*	-2.5	1.9	4.9	14.9
Cc1cc2c(s1)c1cnn(Cc3ccc(Cl)c(F)c3)c(=O)c1n2C	.	.	5.2	-2.1	3.9
COc1ccccc1N1CCN(CCN2C(=O)CC(=C3c4ccccc4-c4ccccc43)C2=O)CC1	-75.5*	-7.3	.	.	.
Cc1cc(C)c(C2C(C#N)=C(N)Oc3n[nH]c(C)c32)cc1CN1CCCC1 (centres undefined)	-111.8*	-31.3	2.4	5.6	-2.1
CC(=O)Nc1ccc(OCC(O)Cn2c3ccccc3c3ccccc32)c(C)c1 (centres undefined)	26.0	30.9*	8.0	-1.2	-3.6
CCCCOc1ccc(C(=O)NCCc2cccs2)cc1	.	.	14.1	-31.6*	-1.6
Cc1nnc(SCc2cc([N+](=O)[O-])cc3c2OCOC3)n(N)c1=O	9.3	3.9	2.2	-42.1*	-6.4
